Records with an inconclusive call do not appear. Entries that show only a call come without a potency. Calls of active or inactive are those of the source. Unless noted, calls follow the shape of the dose curve; as a rule, active = well fitted curve in the direction sought with a large enough effect in the repeat runs; inconclusive = weak or mixed curves; inactive = no such curve, though single readings can be large; an effect the other way counts as inactive or inconclusive.
Columns and labels:
[1] = qHTS assay to identify small molecule antagonists of the TGF-beta/Smad signaling pathway - cell viability counter screen (AID 1346824); also: nearly all actives have a fitted effect of over 50% in size
How it was run: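 Cytotoxicity counter-screen run in the same wells as the beta-lactamase Smad reporter read: CellTiter-Glo luminescence after 30 min at room temperature. HEK 293T SBE-bla cells had 5 hr compound exposure at 37 C with TGF-beta1 (0.25 ng/mL stock).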

[2] = qHTS assay to identify small molecule agonists of the TGF-beta/Smad signaling pathway (AID 1346859; active = well fitted activation curve with a large enough effect in the signal ratio in the repeat runs, not every such curve was filed as active; the % refers to the signal ratio; also: potency is read from the fitted curve at half-maximal effect; as to activation: series mostly up to about 77 µM)
How it was run: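 Fluorescence (ex 405 nm; em 460 and 530 nm) was read 2 h after LiveBLAzer FRET substrate at RT. The preceding compound treatment of overnight-plated SBE-bla HEK293T cells lasted 5 h at 37 C.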

[3] = target: Thyrotropin-releasing hormone receptor (Homo sapiens) (UniProt P34981); assay: qHTS assay to identify small molecule antagonists of the thyrotropin-releasing hormone receptor (TRHR) signaling pathway (AID 1346877; active = well fitted inhibition curve with a large enough effect in the repeat runs, not every such curve was filed as active; also: series mostly up to about 51 µM)
Thyrotropin-releasing hormone receptor (Homo sapiens), sequence (P34981 whole entry, looked up): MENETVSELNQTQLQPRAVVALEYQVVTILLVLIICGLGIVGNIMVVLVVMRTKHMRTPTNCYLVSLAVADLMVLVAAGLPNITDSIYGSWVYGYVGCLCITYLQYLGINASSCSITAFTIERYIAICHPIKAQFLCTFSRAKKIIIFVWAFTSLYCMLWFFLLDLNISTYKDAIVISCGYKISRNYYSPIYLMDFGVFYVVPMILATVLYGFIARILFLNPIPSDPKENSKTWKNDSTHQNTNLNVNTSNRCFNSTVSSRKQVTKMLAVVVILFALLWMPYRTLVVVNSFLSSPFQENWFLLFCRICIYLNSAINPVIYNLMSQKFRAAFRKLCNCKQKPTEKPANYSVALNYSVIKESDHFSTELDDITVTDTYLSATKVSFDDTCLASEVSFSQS
How it was run: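 Intracellular calcium fluorescence, read kinetically every second over 3 min, reports TRH-evoked signalling in HEK293 cells carrying TRHR. Test compounds were added 5 min ahead of a 1 nM TRH challenge.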

[4] = target: Thyrotropin-releasing hormone receptor (Homo sapiens) (UniProt P34981); assay: qHTS assay to identify small molecule agonists of the thyrotropin-releasing hormone receptor (TRHR) signaling pathway (AID 1346891; calls by dose curve; also: series mostly up to about 58 µM)
How it was run: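 Agonist-mode intracellular calcium readout: kinetic fluorescence over 3 min at 1 s intervals after compound addition to TRHR-HEK293 cells (18 h seeded, 2 h dye-loaded at 37 C). Fifteen concentrations, triplicates.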

[5] = target: Progesterone receptor (Homo sapiens) (UniProt P06401); assay: qHTS assay to identify small molecule agonists of the progesterone receptor (PR) signaling pathway (AID 1346784; calls by dose curve; also: nearly all actives have a fitted effect of over 30% in size)
Progesterone receptor (Homo sapiens), sequence (P06401 whole entry, looked up): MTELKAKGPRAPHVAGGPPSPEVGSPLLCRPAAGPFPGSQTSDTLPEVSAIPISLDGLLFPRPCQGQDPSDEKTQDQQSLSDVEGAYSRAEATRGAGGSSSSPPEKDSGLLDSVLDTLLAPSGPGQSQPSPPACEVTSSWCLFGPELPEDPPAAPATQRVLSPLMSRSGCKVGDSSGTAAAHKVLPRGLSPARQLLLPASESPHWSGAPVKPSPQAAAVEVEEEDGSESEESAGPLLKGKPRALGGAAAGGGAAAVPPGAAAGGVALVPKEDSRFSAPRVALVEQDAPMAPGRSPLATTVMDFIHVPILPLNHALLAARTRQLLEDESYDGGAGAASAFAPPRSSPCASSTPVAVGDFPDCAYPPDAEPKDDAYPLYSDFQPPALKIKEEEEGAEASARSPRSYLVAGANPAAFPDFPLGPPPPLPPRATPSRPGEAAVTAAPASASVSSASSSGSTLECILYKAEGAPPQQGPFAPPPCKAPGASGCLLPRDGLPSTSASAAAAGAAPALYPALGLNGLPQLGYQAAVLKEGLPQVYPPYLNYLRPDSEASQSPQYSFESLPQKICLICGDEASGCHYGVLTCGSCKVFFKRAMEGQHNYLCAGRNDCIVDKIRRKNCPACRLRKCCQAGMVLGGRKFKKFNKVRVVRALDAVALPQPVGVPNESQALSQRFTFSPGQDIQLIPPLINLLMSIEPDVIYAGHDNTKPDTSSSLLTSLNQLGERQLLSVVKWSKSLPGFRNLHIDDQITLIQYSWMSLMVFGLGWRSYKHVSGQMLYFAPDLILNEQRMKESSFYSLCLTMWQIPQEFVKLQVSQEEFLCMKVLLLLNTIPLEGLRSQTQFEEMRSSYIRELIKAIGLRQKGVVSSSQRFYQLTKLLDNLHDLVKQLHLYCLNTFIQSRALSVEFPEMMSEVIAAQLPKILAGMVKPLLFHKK
How it was run: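 Agonist qHTS: compounds pinned onto 3,000 PR-UAS-bla HEK 293T cells per well in charcoal-stripped serum medium, 16hr at 37C, then beta-lactamase activity measured by LiveBLAzer FRET fluorescence after 2 hours at room temperature.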

[6] = target: Progesterone receptor (Homo sapiens) (UniProt P06401); assay: qHTS assay to identify small molecule antagonists of the progesterone receptor (PR) signaling pathway (AID 1346795; active = well fitted inhibition curve with a large enough effect in the signal ratio in the repeat runs, not every such curve was filed as active; the % refers to the signal ratio; also: potency is read from the fitted curve at half-maximal effect)
How it was run: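 Antagonist mode with agonist R5020 at 1 nM final and 16 hr incubation at 37C. Reporter was beta-lactamase driven by UAS in HEK293T (PR-UAS-bla), 2% charcoal-stripped serum; signal from LiveBLAzer FRET substrate, 2 hr at room temperature.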

[7] = qHTS assay to identify small molecule antagonists of the progesterone receptor (PR) signaling pathway - cell viability counter screen (AID 1346798); also: series mostly up to about 92 µM; nearly all actives have a fitted effect of over 50% in size
How it was run: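 Cytotoxicity read as CellTiter-Glo luminescence (30 min, room temperature) in the same wells as the beta-lactamase readout. HEK293T PR-UAS-bla cells in charcoal-stripped 2% FBS received compound and R5020, then 16 h at 37C, 5% CO2.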

[8] = qHTS assay to identify small molecule agonists of the TGF-beta/Smad signaling pathway - cell viability counter screen (AID 1346829); also: top concentration of the series differs between compounds; nearly all actives have a fitted effect of over 45% in size
How it was run: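 Luminescence from CellTiter-Glo, read after a 30 min room-temperature incubation, gives cell viability of SBE-bla HEK 293T cells treated 5 hr with compounds at 37 C.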

[9] = qHTS assay to identify small molecule agonists of the estrogen receptor alpha (ER-alpha) signaling pathway in the presence of an antagonist - cell viability counter screen (AID 1259386);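 also: cells exposed to compounds for 22 h at 37 °C before the viability read; nearly all actives have a fitted effect of over 30% in size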; also: potency is read from the fitted curve at half-maximal effect
How it was run: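 VM7Luc4E2, stripped-serum pre-culture 5 d; 24hr plating; +ICI-182,780 10.0nM final; cpds 15 conc, 22hr, 37C/5% CO2; CellTiter-Fluor added at 21hr, fluorescence 1hr later.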

Cc1cc(O)ccc1O
Potency [1]: inactive
Potency [2]: inactive
outcome [3]: inactive
Potency [4]: inactive

Oc1c(I)cc(I)c2cccnc12
Potency [5]: inactive
Potency [6]: 7.5 µM (active)
Potency [7]: inactive
Potency [1]: inactive
Potency [8]: inactive
Potency [2]: inactive
outcome [3]: inactive
Potency [4]: inactive

O=[N+]([O-])c1ccc(O/N=C/c2cc(Br)c(O)c(Br)c2)c([N+](=O)[O-])c1
Potency [9]: 27.2 µM (active)
Potency [1]: inactive
Potency [8]: inactive

CN1C[C@H](C(=O)N[C@]2(C)O[C@@]3(O)[C@@H]4CCCN4C(=O)[C@H](Cc4ccccc4)N3C2=O)C[C@@H]2c3cccc4[nH]cc(c34)C[C@H]21
Potency [5]: inactive
Potency [1]: inactive
Potency [8]: inactive
outcome [3]: inactive
Potency [4]: inactive

COC(=O)c1nc(Cl)c(Cl)nc1N
Potency [9]: inactive
Potency [1]: inactive
Potency [8]: inactive
Potency [2]: 23.9 µM (active)
outcome [3]: inactive
Potency [4]: inactive

CCOC(=O)c1ccc(C#Cc2ccc3c(c2)C(C)(C)CCS3)nc1
Potency [9]: inactive
Potency [1]: inactive
Potency [8]: inactive
outcome [3]: inactive
Potency [4]: inactive

CC(C)=CCC/C(C)=C/CC/C(C)=C/C(=O)OCC(=O)[C@@]1(O)CC[C@H]2[C@@H]3CCC4=CC(=O)C=C[C@]4(C)[C@H]3[C@@H](O)C[C@@]21C
Potency [5]: inactive
Potency [8]: inactive
Potency [2]: inactive
outcome [3]: inactive
Potency [4]: inactive

Nc1nc2ccc([N+](=O)[O-])cc2s1
Potency [9]: 54.5 µM (active)
Potency [1]: inactive
Potency [2]: inactive
outcome [3]: inactive
Potency [4]: inactive

— PubChem BioAssay (Tox21)
